This is a sample that favours compounds with a hit; in the whole collection about 3% have one here.
SENP8 block-1: SENP8 protease inhibition; inhibition, % at 10 µM; AID 2540; purified SENP8, Z-RLRGG-aminoluciferin cleavage, luminescence; Q96LD8; 1.2% of 330,000 active; in the data active = inhibition above about 50%
Target sequence (Q96LD8 whole entry, looked up): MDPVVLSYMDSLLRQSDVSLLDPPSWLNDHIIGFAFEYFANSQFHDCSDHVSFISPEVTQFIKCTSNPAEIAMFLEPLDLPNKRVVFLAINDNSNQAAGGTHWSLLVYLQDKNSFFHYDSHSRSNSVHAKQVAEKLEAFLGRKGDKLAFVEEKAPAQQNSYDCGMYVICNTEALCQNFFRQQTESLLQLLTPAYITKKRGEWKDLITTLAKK
SENP7 block: inhibitors of human SENP7 protease; Q9BQF6; recombinant SENP7, Z-RLRGG-aminoluciferin luminescence, 40 min; inhibition, % at 5 µM; 1.5% of 330,000 active; AID 434973;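 active = inhibition above about 50% at the single test dose, limit read from the data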
SENP6 block: blocks the human protease SENP6; Recombinant SENP6 catalytic domain, aminoluciferin luminescence; Q9GZR1; AID 2599; 1.8% of 330,000 active; inhibition, % at 10 µM;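 active = inhibition above about 50% at the single tested dose, limit read from the data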
Target sequence (Q9GZR1 628-1112 limits assumed): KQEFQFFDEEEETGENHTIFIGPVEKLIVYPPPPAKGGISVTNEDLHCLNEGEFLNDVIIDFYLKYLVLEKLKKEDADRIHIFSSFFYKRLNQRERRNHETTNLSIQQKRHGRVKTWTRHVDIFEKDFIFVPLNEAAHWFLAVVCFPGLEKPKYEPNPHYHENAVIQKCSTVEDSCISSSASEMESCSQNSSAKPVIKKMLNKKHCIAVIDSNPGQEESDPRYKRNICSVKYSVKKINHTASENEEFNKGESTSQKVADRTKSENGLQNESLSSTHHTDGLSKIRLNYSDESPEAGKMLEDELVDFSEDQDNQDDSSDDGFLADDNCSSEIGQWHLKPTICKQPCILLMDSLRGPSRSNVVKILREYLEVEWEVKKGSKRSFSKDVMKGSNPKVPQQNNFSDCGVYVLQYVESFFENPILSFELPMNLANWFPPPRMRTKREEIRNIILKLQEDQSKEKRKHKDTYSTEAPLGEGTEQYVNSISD
SENP8 block-2: SENP8 (human) protease inhibition | Q96LD8 | recombinant SENP8, Nedd8 substrate fluorescence | inhibition, % at 20 µM | 0.64% of 360,000 active | AID 602440; in the data active = inhibition mostly above about 40%, no sharp cut-off; inactive = mostly below about 27%
PPC-1+TRAIL kill: compounds killing PPC-1 cancer cells with TRAIL present (potentiator screen, no TRAIL-free arm); cell killing (% activity), % at 4 µM or 5 µM; PPC-1 cells + TRAIL, ATPLite viability luminescence; 0.41% of 220,000 active;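 active = cell killing above 50% in the first pass at 4 µM, then a duplicate retest at 5 µM averaging 50% or more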
TRAIL sens C8: caspase-8 TRAIL sensitization | NB7+C8 cells + TRAIL, ATPlite viability luminescence | 1% of 360,000 active | AID 624354 | inhibition (viability loss, TRAIL sensitization), % at 10 µM;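 active = compounds causing at least 50% loss of cell viability in the single-dose screen, relative to plate controls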
SENP8 conf: SENP8 (human) inhibition, single concentration confirmation | shares compounds with SENP8 block-2 | purified SENP8, Nedd8-AMC/pro-Nedd8 cleavage fluorescence, 30 min | inhibition, % at 25 µM | 15% of 1,400 active | AID 624319; in the data active = inhibition mostly above about 39%, no sharp cut-off; inactive = mostly below about 34%
Large screens that a line does not name were inactive (follow-up assays come after a bar, where shown).

CC(=O)O[C@@]12CO[C@@H]1C[C@H](O)[C@@]1(C)C(=O)[C@H](O)C3=C(C)[C@@H](OC(=O)[C@H](O)[C@@H](NC(=O)OC(C)(C)C)c4ccccc4)C[C@](O)([C@@H](OC(=O)c4ccccc4)[C@H]21)C3(C)C	none (no result: SENP8 block-2, TRAIL sens C8)
CCOC(=O)c1ccc(NC(=O)CN2CCc3ccccc3C2)cc1	SENP8 block-2 49 | SENP8 conf 47
CC(=O)C1=C(C)OC2(O)c3ccccc3C(=O)C12O (stereo unspecified)	SENP8 block-2 88 | SENP8 conf 95
O=C(NNC(=O)C1CC(=O)N(Cc2ccccc2)C1)c1ccc(F)cc1 (stereo unspecified)	none (no result: PPC-1+TRAIL kill)
COC(=O)CN1C(=O)S/C(=C/c2ccc(N3CCCCC3)o2)C1=O	SENP8 block-2 41.9 | SENP8 conf inactive
COc1ccc(C=C2SC(=S)N(CCCC(=O)Nc3ccc(C(=O)O)c(O)c3)C2=O)cc1OC	none (no result: SENP8 block-1, SENP7 block, SENP6 block, PPC-1+TRAIL kill)
CN(C)/C=N/c1sc2c(c1C#N)CCCC2	none
O=C(O)/C=C\c1cc2c(cc1[N+](=O)[O-])OCO2	none
CCN(C(=O)COc1ccc(F)cc1Br)c1c(N)n(Cc2ccccc2)c(=O)[nH]c1=O	none (no result: PPC-1+TRAIL kill)
COC(=O)c1cnc(Nc2cccc(C(F)(F)F)c2)c([N+](=O)[O-])c1	SENP8 block-2 32.8 | SENP8 conf inactive
CCOC(=O)C1C(=O)CC(C)(O)C(C(=O)OCC)C1c1ccc([N+](=O)[O-])cc1 (stereo unspecified)	SENP8 block-2 46 | SENP8 conf inactive
COc1ccc(-c2sc3cc4c(cc3c2C#Cc2ccc(N)cc2)OCO4)cc1	none (no result: PPC-1+TRAIL kill)
CCOC(=O)N1CCN(C(=O)COC(=O)CNC(=O)c2ccc(C)cc2)CC1	SENP8 block-2 43 (no result: PPC-1+TRAIL kill) | SENP8 conf inactive
Cc1ccc2nc(-c3ccc(C#N)cc3)c(Cc3cccc(Cl)c3)n2c1	none (no result: SENP8 block-1, SENP7 block, SENP6 block, PPC-1+TRAIL kill)
COc1cc(CNC[C@H]2O[C@@H](n3cc(C)c(=O)[nH]c3=O)C[C@@H]2O)ccc1OCc1cccc(Cl)c1	none (no result: SENP8 block-1, SENP7 block, SENP6 block, PPC-1+TRAIL kill)
COc1ccc(-c2nc(-c3ccccc3OC)no2)cc1OC	SENP8 block-2 40 | SENP8 conf inactive
CCOCCSc1nc2c(c(=O)[nH]c(=O)n2C)n1CCCc1ccccc1	SENP8 block-2 44.2 | SENP8 conf inactive
Cc1cc(C)n2nc(SCC(=O)N3CCN(c4ccccc4)CC3)nc2n1	none (no result: PPC-1+TRAIL kill)
O=S1(=O)NC2c3ccccc3CC2O1 (stereo unspecified)	SENP8 block-2 46 (no result: PPC-1+TRAIL kill) | SENP8 conf 57
O=C(NCCc1ccccc1)C(=O)NCC(c1ccco1)N1CCOCC1 (stereo unspecified)	SENP8 block-2 43 | SENP8 conf inactive
Cc1ccc(S(=O)(=O)NN=C2CCN(Cc3ccccc3)CC2)cc1	none
CSc1cccc(NC(=O)C(=O)NCc2ccccc2)c1	none
COc1ccccc1C(C)Nc1ccc(S(=O)(=O)N2CCN(C)CC2)cc1[N+](=O)[O-] (stereo unspecified)	SENP8 block-2 39 (no result: PPC-1+TRAIL kill) | SENP8 conf inactive
O=C(Nc1c(-c2ccc(Cl)cc2)[nH][nH]c1=O)c1ccc(Br)cc1	SENP8 block-2 43 (no result: SENP8 block-1, SENP7 block, SENP6 block, PPC-1+TRAIL kill) | SENP8 conf inactive
C=CCC(C(=O)OC)(C(=O)OC)c1ccc([N+](=O)[O-])cc1[N+](=O)[O-]	SENP8 block-2 42.5 | SENP8 conf inactive
Cc1ccccc1C(=O)N1CCN(c2ccc([N+](=O)[O-])c(NCc3ccco3)c2)CC1	SENP8 block-2 53.4 | SENP8 conf inactive
C=CC[C@]12C[C@@H](OC)C(=O)C=C1O[C@@H](c1ccc(OC)c(OC)c1)[C@H]2C	SENP8 block-2 42 (no result: PPC-1+TRAIL kill) | SENP8 conf inactive
CCCN(CCC)CCCNc1ccc(C(=O)Nc2cccc(OC)c2)cc1[N+](=O)[O-]	SENP8 block-2 35 | SENP8 conf inactive
COc1ccc(NC(=O)C2(C)Cc3c(-c4ccc(NC(C)=O)cc4)ccnc3O2)cc1OC (stereo unspecified)	none (no result: SENP8 block-1, SENP7 block, SENP6 block, PPC-1+TRAIL kill)
CCN(CC(=O)NC(C)(C)C)C(=O)c1cccc(S(=O)(=O)N2CC3(C)CC2CC(C)(C)C3)c1 (stereo unspecified)	none (no result: SENP8 block-1, SENP7 block, SENP6 block, PPC-1+TRAIL kill)
CC(C)(C)c1ccc(OCc2ccc(C(=O)NN)o2)cc1	none
CC(N=Cc1ccccc1O)c1ccccc1 (stereo unspecified)	none
COc1ccccc1C(C(C(=O)c1ccccc1)N1CCOCC1)N1CCOCC1 (stereo unspecified)	none (no result: SENP8 block-1, SENP7 block, SENP6 block, PPC-1+TRAIL kill)
O=C(COC(=O)CCC(=O)c1cccs1)Nc1ccccc1C(F)(F)F	none (no result: PPC-1+TRAIL kill)
Cc1nc(NC(=O)c2ccccc2)sc1-c1cc(C(=O)O)nn1Cc1ccccc1	none (no result: SENP8 block-1, SENP7 block, SENP6 block, PPC-1+TRAIL kill)
CCCCN(Cc1nc2ccccc2c(=O)[nH]1)C(=O)CN1C(=O)NC2(CCCCC2)C1=O	none (no result: PPC-1+TRAIL kill)
COC(=O)c1cc(COc2ccc3oc(C)c(C(=O)OC)c3c2)c(C)o1	none
CC(C#N)(CCc1ccccn1)CCc1ccccn1	none (no result: SENP8 block-1, SENP7 block, SENP6 block, PPC-1+TRAIL kill)
COCC(=O)N1CCN(c2ccc([N+](=O)[O-])cc2)CC1	SENP8 block-2 42 | SENP8 conf inactive
CN(N=O)c1ccc(C=C2C=Cc3ccccc32)cc1	SENP8 block-2 51 (no result: SENP8 block-1, SENP7 block, SENP6 block, PPC-1+TRAIL kill) | SENP8 conf inactive
CC(=O)NCCN=Cc1sc2ccccc2c1O	none
C/C(=N\NC(=O)c1ccccn1)c1ccc(Cl)cc1	SENP8 block-2 55, TRAIL sens C8 61 | SENP8 conf inactive
Cc1ccc(S(=O)(=O)N/N=C/c2ccc(OCC(=O)Nc3ccccc3Cl)cc2)cc1	none
COc1ccc(NCc2nnc(SCC(=O)N3CCCc4ccccc43)n2C)cc1	SENP8 block-2 60 | SENP8 conf inactive
CC1CCCN(c2ccc(C(=O)Nc3ccc4c(c3)OCO4)cc2[N+](=O)[O-])C1 (stereo unspecified)	SENP8 block-2 43 | SENP8 conf inactive
CC(C)N1CCC1(C)C(=O)Nc1cccc2ccccc12 (stereo unspecified)	none (no result: SENP8 block-1, SENP7 block, SENP6 block, PPC-1+TRAIL kill)
Cc1cc(O)c(C(C)C)cc1N=Cc1cc([N+](=O)[O-])ccc1O	SENP8 block-2 72.9 | SENP8 conf inactive
O=c1oc(Nc2cccc(F)c2)nc2ccccc12	none
Cc1ccc(NC(=O)NC2(C(=O)NCc3ccco3)CCCCC2)cc1	SENP8 block-2 40 | SENP8 conf inactive
CCN(CC(=O)Nc1c(F)cccc1F)C(=O)/C=C/c1cn(Cc2ccccc2)nc1-c1cccnc1	none (no result: PPC-1+TRAIL kill)
NC(=O)C1CCN(C(=O)c2ccc3nc(-c4ccccc4)c(-c4ccccc4)nc3c2)CC1	none (no result: PPC-1+TRAIL kill)
O=C(/C=C/CCc1ccc2c(c1)OCO2)N1CCCCC1	SENP8 block-2 57 (no result: PPC-1+TRAIL kill) | SENP8 conf inactive
CC1(c2ccccc2)NC(=O)N(CC(=O)N(CC(=O)Nc2ccccc2C(F)(F)F)Cc2ccco2)C1=O (stereo unspecified)	none (no result: PPC-1+TRAIL kill)
O=C(CCCCCNC(=O)N1CCn2c1nc1ccccc12)N[C@H](C(=O)O)c1ccccc1	SENP8 block-2 52 (no result: PPC-1+TRAIL kill) | SENP8 conf inactive
Cc1ccc(C(=O)N2CCN(c3ccc([N+](=O)[O-])c(NCc4ccco4)c3)CC2)cc1	SENP8 block-2 48.0 | SENP8 conf inactive
Cc1ccc(S(=O)(=O)N2CCOCC2)cc1NC(=O)COC(=O)/C=C/c1ccco1	none (no result: PPC-1+TRAIL kill)

Source: PubChem (Sanford-Burnham Center for Chemical Genomics)
